Experimental data as given in PubChem BioAssay (Tox21).
Values without a mark were called inactive. Records with an inconclusive call do not appear. A call without a number means that no potency is given here. Activity calls are given as the source filed them. Unless noted, the call rests on the fitted dose curve; in most records, active means well fitted curve in the direction sought with a large enough effect in the repeat runs; inconclusive means weak or mixed curves; inactive means no such curve, though single readings can be large; an effect the other way counts as inactive or inconclusive.

Key:
[1] = qHTS assay to identify small molecule antagonists of the estrogen related receptor signaling pathway with the pleiotropic PPARgamma coactivator (PGC) from Tox21 10K library - cell viability counter screen (AID 1224840; active means well fitted cell-killing curve with a large enough effect in the repeat runs, not every such curve was filed as active; further: nearly all actives have a fitted effect of over 40% in size)
Summary of the method: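 Cell viability is measured by CellTiter-Fluor fluorescence in PGC/ERR cells that receive compounds after a 6-hour attachment period and are then incubated 17.5 hours at 37 C.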

[2] = molecular target: Thyrotropin receptor (Homo sapiens) (UniProt P16473); assay: qHTS assay to identify small molecule agonists of the thyroid stimulating hormone receptor (TSHR) signaling pathway (AID 1224843; calls by dose curve; further: nearly all actives have a fitted effect of over 45% in size)
Sequence of Thyrotropin receptor (Homo sapiens) (P16473 whole entry, looked up): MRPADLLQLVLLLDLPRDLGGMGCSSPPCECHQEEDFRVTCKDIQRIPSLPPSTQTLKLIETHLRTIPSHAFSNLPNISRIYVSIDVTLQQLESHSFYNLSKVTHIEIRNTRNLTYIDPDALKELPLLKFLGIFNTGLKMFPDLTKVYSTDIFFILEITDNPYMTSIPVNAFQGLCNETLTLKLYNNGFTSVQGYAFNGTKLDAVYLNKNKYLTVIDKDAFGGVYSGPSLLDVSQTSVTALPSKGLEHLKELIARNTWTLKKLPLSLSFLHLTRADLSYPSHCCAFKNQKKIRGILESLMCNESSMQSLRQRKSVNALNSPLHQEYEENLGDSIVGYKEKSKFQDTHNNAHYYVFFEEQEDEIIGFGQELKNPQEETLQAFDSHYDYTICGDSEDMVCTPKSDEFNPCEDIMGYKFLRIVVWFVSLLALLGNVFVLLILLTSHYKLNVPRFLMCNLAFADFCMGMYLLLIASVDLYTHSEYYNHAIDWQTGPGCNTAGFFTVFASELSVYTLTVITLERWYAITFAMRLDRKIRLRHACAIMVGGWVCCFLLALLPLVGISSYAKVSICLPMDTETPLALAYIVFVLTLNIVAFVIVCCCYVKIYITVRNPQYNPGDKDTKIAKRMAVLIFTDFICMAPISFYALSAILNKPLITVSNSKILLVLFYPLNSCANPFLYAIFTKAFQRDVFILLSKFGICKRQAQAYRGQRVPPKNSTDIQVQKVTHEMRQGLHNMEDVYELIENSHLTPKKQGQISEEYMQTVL
Summary of the method: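 Agonist-mode screen: TSHR HEK293 cells received test chemicals for half an hour at room temperature, then HTRF cAMP detection reagents for one hour prior to fluorescence measurement. Each chemical ran as a 15-concentration series, triplicated.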

[3] = qHTS assay to identify small molecule agonists of the hypoxia (HIF-1) signaling pathway (AID 1224846; active means well fitted activation curve with a large enough effect in the signal ratio in the repeat runs, not every such curve was filed as active; the % refers to the signal ratio)
Summary of the method: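 Agonist mode reporter screen. ME-180 cells stably expressing bla under HRE control received test compounds in DMSO for 17 hrs (37C, 5% CO2), and beta-lactamase activity was then detected with the CCF4-AM FRET substrate.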

[4] = qHTS assay to identify small molecule agonists of H2AX - cell viability counter screen (AID 1224847; calls by dose curve; further: nearly all actives have a fitted effect of over 30% in size; further: potency means the concentration at half of the fitted maximal effect; on activity change, negative = cytotoxicity: top concentration of the series differs between compounds)
Summary of the method: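 Read-out: CellTiter-Glo luminescence, 30 min RT. Cells: wild-type CHO-K1, 1000/well, 10% FBS, plated overnight at 37C. Treatment: 15 concentrations, 3 hr, 37C, 0.76% DMSO.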

[5] = qHTS RealTime-Glo MT Cell Viability Assay in HepG2 cells - 24 hour (AID 1224867); further: nearly all actives have a fitted effect of over 50% in size
Summary of the method: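 HepG2 cells (600/well) were dispensed with RealTime-Glo reagents, incubated 5 h at 37 °C, then treated with compounds in DMSO for up to 40 h. Nonlytic NanoLuc luminescence reflecting viable cells was read at each stated time point.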

[6] = qHTS RealTime-Glo MT Cell Viability Assay in HEK293 cells - 32 hour (AID 1224868); further: nearly all actives have a fitted effect of over 50% in size; further: potency means the concentration at half of the fitted maximal effect; on activity change, negative = cytotoxic: top concentration of the series differs between compounds
Summary of the method: (§1)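 HEK293 cells seeded with NanoLuc/prosubstrate reagent, rested 5 h at 37 C, then dosed and kept at 37 C up to 40 h. Nonlytic real-time luminescence from viable cells read at 0, 8, 16, 24, 32 and 40 h.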

[7] = A CellTox Green Cytotoxicity Assay to monitor cytotoxicity in HEK293 cells - 0 hour (AID 1224869); further: nearly all actives have a fitted effect of over 50% in size
Summary of the method: (§2)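 Dead-cell fluorescence measured kinetically: asymmetric cyanine dye, HEK293, 600 cells/well, 5 h settle, 23 nL cpd/DMSO, 37 C, reads 0–40 h every 8 h.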

[8] = qHTS RealTime-Glo MT Cell Viability Assay in HepG2 cells - 40 hour (AID 1224870); further: nearly all actives have a fitted effect of over 50% in size; further: potency means the concentration at half of the fitted maximal effect
Summary of the method: (§3)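 HepG2 cells (600/well) mixed with RealTime-Glo MT reagent, settled 5 h at 37 C/5% CO2 before compound addition. Nonlytic NanoLuc luminescence from viable-cell prosubstrate reduction read repeatedly during 40 h treatment at 37 C.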

[9] = A CellTox Green Cytotoxicity Assay to monitor cytotoxicity in HEK293 cells - 40 hour (AID 1224871); further: nearly all actives have a fitted effect of over 45% in size; further: potency means the concentration at half of the fitted maximal effect
Summary of the method: as §2

[10] = qHTS RealTime-Glo MT Cell Viability Assay in HEK293 cells - 16 hour (AID 1224872); further: nearly all actives have a fitted effect of over 50% in size; further: potency means the concentration at half of the fitted maximal effect; on activity change, negative = cytotoxicity: top concentration of the series differs between compounds
Summary of the method: as §1

[11] = qHTS RealTime-Glo MT Cell Viability Assay in HepG2 cells - 8 hour (AID 1224873); further: nearly all actives have a fitted effect of over 55% in size
Summary of the method: as §3

[12] = qHTS assay to identify small molecule agonists of H2AX (AID 1224845; active means well fitted activation curve with a large enough effect in the signal ratio in the repeat runs, not every such curve was filed as active; the % refers to the signal ratio)
Summary of the method: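 Wild-type CHO-K1 cells, plated overnight, exposed 3hr at 37C to 15 concentrations (0.76% DMSO final). Lysed, then HTRF anti-pH2AX (S139) cryptate and anti-H2AX-d2 antibodies, 24 hr room temperature; 665/620 nm emission read.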

[13] = qHTS RealTime-Glo MT Cell Viability Assay in HEK293 cells - 40 hour (AID 1224874); details: RealTime-Glo luminescence; max response: stronger effect = lower value; further: nearly all actives have a fitted effect of over 50% in size; further: potency means the concentration at half of the fitted maximal effect
Summary of the method: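 600 HEK293 cells per well, dispensed already mixed with RealTime-Glo MT reagents. Compound dosing came 5 h later. The same wells were read for luminescence at 0, 8, 16, 24, 32 and 40 h of exposure at 37 C.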

[14] = qHTS assay to identify small molecule agonists of the hypoxia (HIF-1) signaling pathway - cell viability counter screen (AID 1224844; calls by dose curve; further: nearly all actives have a fitted effect of over 50% in size; further: potency means the concentration at half of the fitted maximal effect)
Summary of the method: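 Viability counter screen: HRE-bla ME-180 cells plated 5 hrs before compound addition, treated 17 hrs at 37C and 5% CO2, then CellTiter-Glo added after the FRET reporter read; luminescence after 30 min.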

[15] = qHTS assay to identify small molecule agonists of the estrogen related receptor signaling pathway with the pleiotropic PPARgamma coactivator (PGC) from Tox21 10K library (AID 1224842); further: nearly all actives have a fitted effect of over 15% in size; further: potency means the concentration at half of the fitted maximal effect
Summary of the method: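 PGC/ERR reporter cell line, 2,000 cells per well, incubated 6 h at 37 C before 23 nL compound in DMSO was added. After 18 h at 37 C, One-Glo luminescence read following 30 min at room temperature.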

[16] = qHTS assay to identify small molecule antagonists of the estrogen related receptor (ERR) signaling pathway from Tox21 library (AID 1224848); further: nearly all actives have a fitted effect of over 50% in size; further: potency means the concentration at half of the fitted maximal effect
Summary of the method: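 Quantitative high-throughput format: ERR reporter cells (2,000/well) pre-incubated 6 h, treated 18 h at 37 C with compounds in DMSO alongside positive and negative controls, then read by ONE-Glo luminescence.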

[17] = qHTS assay to identify small molecule agonists of the estrogen related receptor (ERR) signaling pathway from Tox21 library (AID 1224849; calls by dose curve; further: nearly all actives have a fitted effect of over 15% in size); details: ERR reporter cell line, ONE-Glo luciferase, 18 h; at 92.4 µM (top of the series) unless noted
Summary of the method: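 Quantitative HTS in agonist format: NTP ERR cell line, compounds transferred in DMSO after 6 h plating, 18 h incubation at 37 C, ONE-Glo luminescence endpoint.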

[18] = qHTS assay to identify small molecule antagonists of the estrogen related receptor signaling pathway with the pleiotropic PPARgamma coactivator (PGC) from Tox21 10K library (AID 1224841; call rule not given here; further: potency means the concentration at half of the fitted maximal effect)
Summary of the method: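 Cells stably carrying the PGC/ERR reporter, seeded at 2,000 per well, received pin-transferred compounds 6 h post-plating. Exposure lasted 18 h at 37 C. Signal: One-Glo luminescence.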

## C=CC(=O)OCCOC1C2CCC1C1CC=CC12 (stereo not given)
[1]
  viability change, negative = cytotoxic: -0.314% [at 19 µM]
[2]
  activation: -1.28% [at 19 µM]
[3]
  activation: 0.329% [at 15.8 µM]
[4]
  activity change, negative = cytotoxicity: 1.49% [at 31.6 µM]
[5]
  activity change, negative = cytotoxicity: 3.51% [at 15.8 µM]
[6]
  activity change, negative = cytotoxic: 0.499% [at 15.8 µM]
[7]
  cytotoxicity: -3.9% [at 15.8 µM]
[8]
  activity change, negative = cytotoxic: 5.7% [at 15.8 µM]
[9]
  cytotoxicity increase: -0.257% [at 15.8 µM]
[10]
  activity change, negative = cytotoxicity: -2.12% [at 15.8 µM]
[11]
  viability change, negative = cytotoxic: 0.124% [at 15.8 µM]

## O=[N+]([O-])c1ccc(CO)cc1
[12]
  Potency: inactive
[3]
  Potency: inactive
[4]
  Potency: inactive
[5]
  Potency: inactive
[6]
  Potency: inactive
[7]
  Potency: inactive
[9]
  Potency: inactive
[10]
  Potency: inactive
[11]
  Potency: inactive

## CCCCCCCC/C=C\CCCCCCCC(=O)N(CCO)CCO
[1]
  Potency: inactive
[12]
  Potency: inactive
[4]
  Potency: 113 µM (active)
[5]
  Potency: inactive
[6]
  Potency: 43.5 µM (active)
[7]
  Potency: inactive
[8]
  Potency: inactive
[10]
  Potency: 43.5 µM (active)
[11]
  Potency: inactive
[13]
  Potency: 43.5 µM (active)

## C=CC(=O)OCC(Br)CBr (stereo not given)
[2]
  Potency: inactive
[12]
  Potency: inactive
[4]
  Potency: inactive
[5]
  Potency: inactive
[7]
  Potency: inactive
[8]
  Potency: inactive
[11]
  Potency: inactive

## C=C[Si](C)(C)Cl
[2]
  activation: -10.3% [at 8.39 µM]
[12]
  activation (H2AX phosphorylation): 0.0782% [at 14 µM]
[3]
  activation: 0.268% [at 7.01 µM]
[4]
  activity change, negative = cytotoxicity: -1.05% [at 14 µM]
[5]
  activity change, negative = cytotoxicity: -0.615% [at 6.97 µM]
[6]
  activity change, negative = cytotoxic: -3.52% [at 6.97 µM]
[7]
  cytotoxicity: -1.84% [at 6.97 µM]
[8]
  activity change, negative = cytotoxic: 24.3% [at 6.97 µM]
[9]
  cytotoxicity increase: -9.04% [at 6.97 µM]
[10]
  activity change, negative = cytotoxicity: -7.44% [at 6.97 µM]
[11]
  viability change, negative = cytotoxic: -15.7% [at 6.97 µM]
[13]
  max response: -5.42%

## Cc1ccc(C=O)cc1
[1]
  Potency: inactive
[2]
  Potency: inactive
[14]
  Potency: inactive
[3]
  Potency: inactive
[4]
  Potency: inactive
[5]
  Potency: inactive
[6]
  Potency: inactive
[7]
  Potency: inactive
[8]
  Potency: inactive
[9]
  Potency: inactive
[10]
  Potency: inactive
[11]
  Potency: inactive

## CC(=O)Nc1ccc(N=Nc2cc(C)ccc2O)cc1
[15]
  Potency: 4.33 µM (active)
[14]
  Potency: inactive
[12]
  Potency: inactive
[16]
  Potency: inactive
[17]
  activity change, positive = activation: 169% (active)
[5]
  Potency: inactive
[6]
  Potency: inactive
[7]
  Potency: inactive
[8]
  Potency: inactive
[9]
  Potency: inactive
[10]
  Potency: inactive
[11]
  Potency: inactive
[13]
  max response: -19.1%

## CCCCC/C=C\C=C\C(=O)OCC
[14]
  Potency: 51 µM (active)
[4]
  Potency: inactive
[7]
  Potency: inactive
[8]
  Potency: 51 µM (active)
[9]
  Potency: 20.3 µM (active)
[11]
  Potency: inactive
[13]
  Potency: 57.2 µM (active)

## COc1c(Br)cc(Br)c(C)c1Br
[1]
  Potency: inactive
[2]
  Potency: inactive
[14]
  Potency: inactive
[3]
  Potency: inactive
[4]
  Potency: inactive
[5]
  Potency: inactive
[6]
  Potency: inactive
[7]
  Potency: inactive
[8]
  Potency: inactive
[9]
  Potency: inactive
[10]
  Potency: inactive
[11]
  Potency: inactive
[13]
  max response: 1.46%

## C[C@H]1O[C@@H](O[C@H]2CC[C@@]3(C)[C@H](CC[C@@H]4[C@@H]3C[C@@H](O)[C@]3(C)[C@@H](C5=CC(=O)OC5)CC[C@]43O)C2)C[C@H](O)[C@@H]1O[C@H]1C[C@H](O)[C@H](O[C@H]2C[C@H](O)[C@H](O[C@@H]3O[C@H](CO)[C@@H](O)[C@H](O)[C@H]3O)[C@@H](C)O2)[C@@H](C)O1
[18]
  Potency: 335 nM (active)
[15]
  Potency: inactive
[14]
  Potency: 0.379 µM (active)
[3]
  Potency: inactive
[4]
  Potency: inactive
[16]
  Potency: 376 nM (active)
[17]
  activity change, positive = activation: -54.9% [at 42.5 µM]
[5]
  Potency: inactive
[6]
  Potency: 0.239 µM (active)
[7]
  Potency: inactive
[8]
  Potency: inactive
[9]
  Potency: inactive
[11]
  Potency: inactive
[13]
  Potency: 0.239 µM (active)

## CC(C)c1ccc2sc3ccccc3c(=O)c2c1
[1]
  Potency: inactive
[14]
  Potency: inactive
[3]
  Potency: inactive
[4]
  Potency: 50.5 µM (active)
[5]
  Potency: inactive
[7]
  Potency: inactive
[8]
  Potency: inactive
[9]
  Potency: inactive
[11]
  Potency: inactive

## COc1cc([C@@H]2c3cc4c(cc3[C@@H](O[C@@H]3O[C@@H]5CO[C@@H](C)O[C@H]5[C@H](O)[C@H]3O)[C@H]3COC(=O)[C@H]23)OCO4)cc(OC)c1O
[18]
  Potency: inactive
[16]
  Potency: 3810 nM (active)
[17]
  activity change, positive = activation: -61.8%
[5]
  Potency: inactive
[6]
  Potency: 0.861 µM (active)
[7]
  Potency: inactive
[8]
  Potency: inactive
[9]
  Potency: inactive
[11]
  Potency: inactive

## CC(C=O)c1ccccc1 (stereo not given)
[1]
  Potency: inactive
[14]
  Potency: inactive
[12]
  Potency: inactive
[3]
  Potency: inactive
[4]
  Potency: inactive
[5]
  Potency: inactive
[7]
  Potency: inactive
[8]
  Potency: inactive
[9]
  Potency: inactive
[10]
  Potency: inactive
[11]
  Potency: inactive

## Cc1ccc(C2OC[C@@H]3OC(c4ccc(C)cc4)O[C@H]([C@H](O)CO)[C@@H]3O2)cc1 (stereo not given in full)
[1]
  Potency: inactive
[2]
  Potency: inactive
[14]
  Potency: inactive
[12]
  Potency: inactive
[3]
  Potency: inactive
[4]
  Potency: inactive
[5]
  Potency: inactive
[7]
  Potency: inactive
[8]
  Potency: inactive
[11]
  Potency: inactive

## C/C(=C\c1ccc(C(=O)O)cc1)c1ccc2c(c1)C(C)(C)CCC2(C)C
[1]
  Potency: inactive
[2]
  Potency: inactive
[12]
  Potency: inactive
[3]
  Potency: inactive
[4]
  Potency: inactive
[5]
  Potency: inactive
[6]
  Potency: inactive
[7]
  Potency: inactive
[8]
  Potency: inactive
[9]
  Potency: inactive
[10]
  Potency: inactive

## c1ccc(-c2nc3ccccc3[nH]2)cc1
[1]
  Potency: inactive
[14]
  Potency: inactive
[12]
  Potency: inactive
[3]
  Potency: inactive
[4]
  Potency: 89.8 µM (active)
[5]
  Potency: inactive
[6]
  Potency: 34.7 µM (active)
[7]
  Potency: inactive
[8]
  Potency: inactive
[9]
  Potency: inactive
[10]
  Potency: 21.9 µM (active)
[13]
  Potency: 21.9 µM (active)
